PubChem BioAssay (NCI)
Values joined by “and” are separate entries in the source; they are usually repeats but may differ in a detail not shown here. Identical values can stand only once. The panel holds about 83,000 compounds, 20% with a hit somewhere; the sample as a whole holds those more often.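 Single-dose data. Exposure time 48 hours. Values below 10 considered active.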

How the values were obtained:
Assay in all cases: NCI-60 one-dose screen, 48 h (100 = growth as untreated, 0 = no growth, -100 = all killed)
Conditions in all cases: 10 µM unless noted
SR leukemia = tested on: SR leukemia
RPMI-8226 leukemia = tested on: RPMI-8226 leukemia
OVCAR-8 ovarian = tested on: OVCAR-8 ovarian
OVCAR-5 ovarian = tested on: OVCAR-5 ovarian
OVCAR-4 ovarian = tested on: OVCAR-4 ovarian
SK-OV-3 ovarian = tested on: SK-OV-3 ovarian
IGROV1 ovarian = tested on: IGROV1 ovarian
OVCAR-3 ovarian = tested on: OVCAR-3 ovarian
HS 578T breast = tested on: HS 578T breast
NCI/ADR-RES ovarian = tested on: NCI/ADR-RES ovarian

Measured: growth

Nc1ccc(Cl)c(S(=O)(=O)O)c1
inactive: SR leukemia 103% | RPMI-8226 leukemia 111% | OVCAR-8 ovarian 93.3% | OVCAR-5 ovarian 95.7% | OVCAR-4 ovarian 106% | SK-OV-3 ovarian 99.5% | IGROV1 ovarian 102% | OVCAR-3 ovarian 101% | HS 578T breast 98.8% | NCI/ADR-RES ovarian 103%

ON=C(C1CCCCC1)C1CCCCC1
inactive: SR leukemia 97.2% | RPMI-8226 leukemia 105% | OVCAR-8 ovarian 107% | OVCAR-5 ovarian 89.5% | OVCAR-4 ovarian 107% | SK-OV-3 ovarian 106% | IGROV1 ovarian 102% | OVCAR-3 ovarian 105% | HS 578T breast 101% | NCI/ADR-RES ovarian 103%

CC(=O)Nc1ccc2oc(=O)ccc2c1
inactive: SR leukemia 82.3% | RPMI-8226 leukemia 104% | OVCAR-8 ovarian 106% | OVCAR-5 ovarian 102% | OVCAR-4 ovarian 106% | SK-OV-3 ovarian 102% | IGROV1 ovarian 105% | OVCAR-3 ovarian 110% | HS 578T breast 109% | NCI/ADR-RES ovarian 116%

Cc1ccc(N)cc1S(=O)(=O)O
inactive: SR leukemia 89.6% and 90.4% | RPMI-8226 leukemia 103% and 102% | OVCAR-8 ovarian 108% and 100% | OVCAR-5 ovarian 108% and 125% | OVCAR-4 ovarian 104% | SK-OV-3 ovarian 106% and 116% | IGROV1 ovarian 109% and 113% | OVCAR-3 ovarian 108% and 117% | NCI/ADR-RES ovarian 106% and 113%

S=c1nn[nH]n1C1CCCCC1
inactive: SR leukemia 101% | RPMI-8226 leukemia 109% | OVCAR-8 ovarian 95.4% | OVCAR-5 ovarian 117% | OVCAR-4 ovarian 109% | SK-OV-3 ovarian 137% | IGROV1 ovarian 104% | OVCAR-3 ovarian 104% | HS 578T breast 95.7% | NCI/ADR-RES ovarian 112%

O=C(NC(=O)c1ccc(F)c(Cl)c1)NC1CC1
inactive: SR leukemia 91.4% | RPMI-8226 leukemia 98% and 102% | OVCAR-8 ovarian 98.8% and 103% | OVCAR-5 ovarian 109% and 105% | OVCAR-4 ovarian 119% and 93.4% | SK-OV-3 ovarian 114% and 105% | IGROV1 ovarian 113% and 109% | OVCAR-3 ovarian 104% and 107% | HS 578T breast 102% and 96.6% | NCI/ADR-RES ovarian 107% and 103%

O=C(c1ccc(Cl)cc1)C1C(c2ccccc2)C1[N+](=O)[O-] (stereo not given)
inactive: SR leukemia 78% | RPMI-8226 leukemia 96.3% | OVCAR-8 ovarian 99% | OVCAR-5 ovarian 109% | OVCAR-4 ovarian 99% | SK-OV-3 ovarian 105% | IGROV1 ovarian 103% | OVCAR-3 ovarian 97.8% | HS 578T breast 96% | NCI/ADR-RES ovarian 99.7%

COC(=O)c1cc(C(=O)OC)cc([N+](=O)[O-])c1
inactive: SR leukemia 74.7% | RPMI-8226 leukemia 93.8% | OVCAR-8 ovarian 93.5% | OVCAR-5 ovarian 106% | OVCAR-4 ovarian 106% | SK-OV-3 ovarian 98.5% | IGROV1 ovarian 118% | HS 578T breast 103% | NCI/ADR-RES ovarian 115%

COc1cc2oc3cc(=O)cc4oc(-c5ccccc5)cc(c2c2c1CCC(c1ccccc1)O2)c43 (stereo not given)
inactive: SR leukemia 69.6% | RPMI-8226 leukemia 61.4% | OVCAR-8 ovarian 87% | OVCAR-5 ovarian 106% | OVCAR-4 ovarian 84.8% | SK-OV-3 ovarian 92.8% | OVCAR-3 ovarian 106% | HS 578T breast 65.7% | NCI/ADR-RES ovarian 86.6%

O=C(N=C1C(=O)C2(CCCCC2)C2(N=C(c3ccccc3)OC2=O)C12CCCCC2)c1ccccc1 (stereo not given)
inactive: SR leukemia 71.8% | RPMI-8226 leukemia 53.2% | OVCAR-8 ovarian 75.4% | OVCAR-5 ovarian 85.8% | OVCAR-4 ovarian 73.8% | SK-OV-3 ovarian 99.3% | IGROV1 ovarian 75% | HS 578T breast 95.9% | NCI/ADR-RES ovarian 76.8%

CN(C)CC(CN(C)C)C(O)c1ccccc1 (stereo not given)
inactive: SR leukemia 111% | RPMI-8226 leukemia 108% | OVCAR-8 ovarian 104% | OVCAR-5 ovarian 106% | OVCAR-4 ovarian 102% | SK-OV-3 ovarian 103% | IGROV1 ovarian 106% | HS 578T breast 108% | NCI/ADR-RES ovarian 100%
